Assay outcomes as filed in PubChem.
HT1080NT lethal – qHTS for induction of synthetic lethality in tumor cells producing 2HG: qHTS for the HT-1080-NT fibrosarcoma cell line; Potency, µM (top dose mostly 46.1 µM), for the others: at the highest dose activity, negative = less viability, actives largely listed as cytotoxic; HT-1080-NT fibrosarcoma viability, CellTiter-Glo ATP luminescence, 48 h; AID 686970, 2013; 360,000 tested, 1.6% active;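 further: NT is the 2HG producing partner of a matched IDH1 knockdown line; potency means the concentration at half of the fitted maximal effect; 0% = DMSO-treated cells and -100% = media-only wells without cells; nearly all actives have a fitted effect of over 55% in size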
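HT-1080-NT; 750 cells/well; 5% FBS RPMI; 48 h compound, 37 degrees C; CellTiter-Glo luminescence; curve fitting and curve-class assignment.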
DT40 TDP1 no CPT – qHTS for Inhibitors of human tyrosyl-DNA phosphodiesterase 1 (TDP1): qHTS in cells in absence of CPT | DT40 Tdp1-/- hTDP1 cells, no CPT, ATP luminescence, 48 h | Potency, µM (highest dose often 46.2 µM), without a hit: at the top dose activity change, negative = growth inhibition, hits mostly inhibitors | 420,000 tested, 15% active; further: potency means the concentration at half of the fitted maximal effect; nearly all actives have a fitted effect of over 55% in size
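Camptothecin absent (DMSO only). Human TDP1-complemented DT40 knockout cells, 400 cells/well, 37 °C for minimum 48 hr; ATP measured via CellTiter-Glo, 30 min dark incubation, luminescence.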
IL1B secr inh – qHTS for Inhibitors of Inflammasome Signaling: IL-1-beta AlphaLISA Primary Screen; AID 743279, 2014; THP-1 LPS/ATP IL-1B secretion, AlphaLISA, 16 h; hits give low values; activity change, % at 57.5 µM; 360,000 tested, 4.7% active; in the data active means activity change below about -50%; inconclusive means mostly about -30% to -49%
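THP-1 cells pretreated 1 hr with compounds (up to 57.5 uM final), then stimulated with LPS (250 ng/mL final) plus ATP (1.25 mM final); secreted IL-1B measured by AlphaLISA after 16 hr, decreased signal indicating inhibition.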
HT1080 IDH1KD tx – qHTS for induction of synthetic lethality in tumor cells producing 2HG: qHTS for the HT-1080-IDH1KD cell line | HT-1080 IDH1 knockdown viability, ATP luminescence, 48 h | Potency, µM (top dose mostly 46.1 µM), for the others: at the top dose activity, negative = toxicity, hits mostly cytotoxic | 360,000 tested, 2% active | AID 686971, 2013;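 further: potency means the concentration at half of the fitted maximal effect; 0% = DMSO wells and -100% = cell-free medium wells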
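Cytotoxicity counter-line: IDH1KD HT-1080, 48 h, CellTiter-Glo. Curves classed by r2, magnitude and activity.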
DT40 TDP1 CPT – qHTS for Inhibitors of human tyrosyl-DNA phosphodiesterase 1 (TDP1): qHTS in cells in presence of CPT. 420,000 tested, 12% active. chicken DT40 Tdp1-/-;hTDP1 cells + 20 nM CPT, ATP luminescence, 48 h. Potency, µM (highest dose often 46.2 µM), without a hit: at the highest dose activity change, negative = growth inhibition, hits mostly inhibitors. AID 686979, 2013; further: potency means the concentration at half of the fitted maximal effect; nearly all actives have a fitted effect of over 55% in size
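Cell growth measured by CellTiter-Glo luminescence after a minimum 48 h, 37 C compound exposure with 20 nM CPT in Tdp1-knockout DT40 cells stably expressing hTDP1, seeded 400/well; qHTS titration format.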
The depositor's hits bear a star; u = inconclusive; x = no result given; [ ] = another dose, or the depositor's remark. The list is not random: actives were taken first. Their share in the collection is about 19%. Unless noted, the call rests on the fitted dose curve; in most records, active means well fitted curve in the direction sought with a large enough effect; inconclusive means small, poorly fitted or top-dose-only effect, or another doubt; inactive means no such curve, though single readings can be large; an effect the other way counts as inactive or inconclusive. Unless noted, on the % scale 0 is the no-effect control and ±100 the full control effect.

SMILES | HT1080NT lethal | DT40 TDP1 no CPT | IL1B secr inh | HT1080 IDH1KD tx | DT40 TDP1 CPT
CNc1ncncc1-c1c(C)noc1C | x | 25% | x | x | u
Cc1ccc(/C=C2\SC(=S)N(C3CCS(=O)(=O)C3)C2=O)cc1 (stereo unspecified) | -3% | 15µM* | -24 | 6% | u
O=C(Nc1ccc(O)c(-c2nc3ccccc3o2)c1)C1(c2ccc(Br)cc2)CCCC1 | 10% | 13µM* | 2 | 6% | u
CCN(CC)CCCNC(=O)c1[nH]c2ccccc2c1Sc1ccc(Cl)cc1 | 21µM* | 15µM* | -76* | 16µM* | u
CCN(CC)S(=O)(=O)c1ccc(C(=O)NCCOC(=O)c2ccc(F)cc2F)cc1 | 15% | u | 10 | 20% | -14%
COc1cccc(-c2[nH]nc3c2C(c2ccoc2)C(C#N)=C(N)O3)c1 (stereo unspecified) | -20% | -23% | -14 | -2% | -26%
COc1ccc(-c2noc(-c3ccc(N4CCCC4)c([N+](=O)[O-])c3)n2)cc1OC | x | -16% | x | x | u
Cc1cc(N2CCN(c3cccc(C(F)(F)F)c3)CC2)n2nc(-c3ccccc3C)nc2n1 | x | 16µM* | x | x | 18µM*
CCOc1ccc(NS(=O)(=O)c2ccc(NC(=S)NC(=O)CC(C)C)cc2)cc1 | u | u | 0 | -5%[9.24 µM] | u
Cc1cccc(N2CCN(S(=O)(=O)c3ccc4oc(=O)c5ncn(C)c5c4c3)CC2C)c1 (stereo unspecified) | x | 4% | x | x | -11%
CSc1nnc(-c2sc3cc(C(F)(F)F)cnc3c2-c2cccnc2)n1C | -9% | 16µM* | -8 | -23% | u
COc1cccc(N2C(C(C)=O)=NN(c3ccccc3)C2c2ccc(N3CCOCC3)cc2)c1 (stereo unspecified) | -16% | 16µM* | 5 | -11% | 18µM*
O=C(Cn1cnc2ccccc2c1=O)N1CCN(S(=O)(=O)c2ccc(F)cc2)CC1 | 11%[9.24 µM] | 7% | -26 | -3% | -5%
C[n+]1ccc(/C=C/c2ccc(F)cc2)c2ccccc21 | x | 13µM* | x | x | 8.9µM*
Cc1ccc2c(c1)c(N=Nc1cccc(C(=O)O)c1)c(O)n2C | 1% | -2% | -7 | -1% | u
Cc1cccc(N2CCN(C(=O)c3cc4ccc5cccnc5c4[nH]3)CC2)c1C | x | u | x | x | 23µM*
O=C(Cn1cccn1)N1CCCC(N2CCN(c3ccccc3F)CC2)C1 (stereo unspecified) | 10% | -13% | 31 | 1% | -15%
CCOc1ccccc1C1CC(=O)NC(C)=C1C(=O)OC1CCCCCC1 (stereo unspecified) | x | 16µM* | x | x | 21µM*
O=C(CCNS(=O)(=O)c1ccccc1C(F)(F)F)N1CCN(C(c2ccccc2)c2ccccc2)CC1 | -4% | 8.2µM* | -4 | -10% | 12µM*
O=C(Cc1ccc(Cl)c(Cl)c1)Nc1ccccc1N1CCCC1 | -28% | u | 14 | -24% | 15µM*
COc1ccc(Cl)cc1NC(=O)CSc1nc(=O)[nH]c2c1CCC2 | x | u | x | x | -27%
Cn1c(Cn2cnc3ccccc32)nnc1SCC(=O)CC(=O)Nc1ccccc1 | -5% | -29% | 0 | -3% | 2%
COc1cc(CN2CCC(n3nccc3NC(=O)CCCc3ccccc3)CC2)ccc1F | -1% | u | -16 | 0% | u
CC(C)CC(=O)Nc1nnc(S(=O)(=O)N2c3ccccc3CC2C)s1 (stereo unspecified) | -21% | 1% | 23 | -11% | 3%
CCc1ccc(S(=O)(=O)NC(=S)Nc2ccccc2)cc1 | 11% | u | -9 | 11% | u
SMILES | HT1080NT lethal | DT40 TDP1 no CPT | IL1B secr inh | HT1080 IDH1KD tx | DT40 TDP1 CPT
Cc1cccc(C)c1N=Cc1c(O)n(-c2nccs2)c(=O)c2ccccc12 | -5% | 21µM* | -50* | 1% | 15µM*
COc1ccccc1CCC(=O)Nc1ccc(S(=O)(=O)Nc2ncccn2)cc1 | 0% | u | 38 | 0% | u
c1ccc(CCC2CCCCN2Cc2nc(-c3ccc4c(c3)OCO4)no2)nc1 (stereo unspecified) | -26% | 21µM* | -28 | -14% | 16µM*
Cc1csc(CNC(=O)C2CCC(=O)N(CCCc3ccccc3)C2)n1 (stereo unspecified) | 2% | 12% | -13 | -3% | -4%
CCCCNC(=O)CSc1nc2cc3c(cc2c(=O)n1CCCCCC(=O)NCc1ccc(OC)cc1)OCO3 | x | -6% | x | x | 2%
CC(C)(C)C(=O)N1CCN(C(c2ccccc2)c2ccccc2)CC1 | 15% | 18µM* | -15 | 12% | u
CCCNC(=O)c1onc(CSc2cccc(OC)c2)c1C(=O)NCCC | -1% | -23% | 8 | 12% | -23%
COc1ccc(CNC(=O)c2sc3nc4c(c(C(F)(F)F)c3c2N)CCC4)cc1OC | 6% | 16µM* | u | 2% | u
Cc1cccc(CNC(=O)c2oc3c(c2C)-c2nn(Cc4ccccc4Cl)cc2CC3)c1 | x | 21µM* | x | x | u
COCc1cc(CN2CCN(C)CC2)c(O)c2ncccc12 | u | 3.3µM* | 20 | u | 4.1µM*
c1cn2c(-c3ccoc3)cncc2n1 | 23% | -17% | 0 | 0% | -26%
Clc1cccc(CN2CCN(Cc3ccco3)CC2)c1 | 6% | -6% | 7 | 19% | 1%
C(=C\c1nc(-c2ccncc2)no1)/c1ccccc1 | 0% | 16µM* | -22 | -6% | -7%
CCCCOc1cc(NCc2ccccc2)c2ncn(C(C)C)c2c1 | -27% | 21µM* | 27 | u | 23µM*
NS(=O)(=O)c1ccc(NCc2ccccc2OCc2ccc(F)cc2)cc1 | -22% | 18µM* | -16 | -20% | u
